# Results reported in ChEMBL document CHEMBL3988442, “University of Dundee, Small-Polar-MMV Screening Library” (2021).
# The whole screen tested about 48,000 compounds, of which about 13,000 (27%) showed an effect of 50% or more. The list shows a part of the results.
# Test system: Wolbachia pipientis
# Experiment: Anti-Wolbachia Cell-Based Screen
# Assay type: functional
# Parameters: scale not given: in the data most compounds retested in dose-response had high values
# Settings: 5 µM
row,Compound,Percent Effect
1,Cc1nc2n(n1)CC(NCc1nc(-c3cccnc3)no1)CC2 (stereo not given),-5.692%
2,Cc1ccc(CNS(=O)(=O)CC2=NC(=O)n3cccc3C2=O)cc1,16.21%
3,CCC[C@H]1CN(Cc2ccc3c(c2)OCCO3)C[C@@H]1NC(=O)COC,-19.75%
4,CC(NC(=O)c1ccc(=O)n(C)c1)c1ccc(OCC2CC2)c(F)c1 (stereo not given),7.042%
5,CN(C)C(=O)NCc1nnn2c1CN(CC1CCOCC1)CCC2.O=C(O)C(F)(F)F,4.127%
6,CN(C)c1nc2c(c(N3CCC(O)CC3)n1)CN(CC1CCNC1)CC2 (stereo not given),-8.406%
7,CCc1nn(C)c(Cl)c1CN1CCN(c2ccc(Cl)nn2)CC1,-2.423%
8,O=C(Cc1cccnc1)NC1CCCN(CCCc2ccccc2)C1 (stereo not given),124.1%
9,Cc1ccc(-c2ncc(CN3CCN(C(=O)N(C)C)CC3)s2)o1,25.76%
10,Cc1noc(C)c1S(=O)(=O)N(C)Cc1nn(C)c(Cl)c1Cl,-15.6%
11,N#Cc1cccnc1N1CCC(Nc2ccccc2)C1 (stereo not given),96.82%
12,NC(=O)Cn1ccc(NC(=O)C2(c3ccc(F)cc3)CC2)n1,-13.95%
13,NCC(=O)N1CCCC(O)(CN2CCN(c3ccccc3)CC2)CC1 (stereo not given),149.6%
14,Cl.O[C@@H]1CN(Cc2ccc(F)cc2)CC[C@H]1NCc1ccccn1,97.86%
15,CN(C)c1ncc(-c2cc(C(=O)NC(C)(C)CO)n(CC3CC3)c2)cn1,111.9%
16,Cc1ccc(-c2nc(CN3CCn4c(nnc4C4CC4)C3)no2)cc1,-10.52%
17,Cc1cc(N2CCCC2c2nnc3n2CCCCC3)nc(N)n1 (stereo not given),170%
18,Cc1cnn(CC2CCN(CC(O)c3ccccc3)CC2)c1 (stereo not given),3.63%
19,O=C(NC1CCS(=O)(=O)C1)c1ccc(SCc2cscn2)cc1 (stereo not given),-5.861%
20,CS(=O)(=O)N1CCCC1c1cccc(Cc2ccccc2F)n1 (stereo not given),107.7%
21,CC(C)c1nn(C)c(N(C)C)c1CNCc1cscn1.Cl,-8.215%
22,COc1cccn(Cc2nnc(-c3cccc(F)c3)o2)c1=O,-11.98%
23,COc1ccnc(N(C)Cc2csc(C)n2)n1,-11.41%
24,CC(=O)N(Cc1noc(C2CC2)n1)C1CCN(Cc2cccnc2)C1 (stereo not given),56.34%
25,Cc1nc(C)c(C(=O)NCc2nc3cccc(C)c3n2C)o1,31.6%
26,O=C(CCc1nnc2ccccn2c1=O)NCc1ccc2c(c1)OCO2,110.3%
27,O=C(O)C(=O)O.c1cnc(-c2noc(C3CN(Cc4ccc5c(c4)CCO5)C3)n2)nc1,8.464%

row,Compound,Percent Effect
1,CCOCc1cncc2c1CCN(C(=O)c1cscn1)C2.O=C(O)C(F)(F)F,95.41%
2,CN1N=C(C(=O)N2CCCCC2)S(=O)(=O)c2ccccc21,9.429%
3,COc1ccnc(N2CCN(C(=O)CCc3cnn(C)c3)CC2)n1,36.6%
4,CN(C)S(=O)(=O)N1CCC(Oc2ccccn2)CC1,-12.57%
5,Cc1ccc(N2CCC(C3CCN(CC(C)C)CC3)C2)nn1 (stereo not given),-23.48%
6,Cc1cnn(CCNCc2nc(Cc3ccccc3)no2)c1,-7.265%
7,O=C(Nc1ccccc1OC(F)F)C1=NN(c2ccccc2)C(=O)CN1,6.158%
8,c1csc(CNc2ccccc2Cn2cncn2)c1,2.841%
9,COCC(=O)N1CC[C@H]2C[C@@H](c3nnc(C4CC4)o3)O[C@@H]2C1,-4.608%
10,COCCNC(=O)[C@H]1C[C@@H]2CCN(Cc3nccs3)C[C@H]2O1.O=C(O)C(F)(F)F,2.995%
11,COc1c(CNCc2cccnc2OC2CCCC2)c(C)nn1C,10.48%
12,Cc1cccc(CN2CCc3ncnc(C)c3CC2)n1.O=C(O)C(F)(F)F,-2.689%
13,Cc1ccc(N2CC[C@H]3O[C@@H](C(=O)N4CCCO4)CC[C@H]32)nn1.O=C(O)C(F)(F)F,88.3%
14,CSc1nc2cc(C)n(CC(=O)Nc3nccs3)c2c(=O)n1CC(C)C,-4.494%
15,O=C(Nc1cc(F)ccc1OCC1CCCO1)c1ccc(O)nc1 (stereo not given),10.58%
16,CN(C)c1ccc(C(CNS(=O)(=O)c2cccs2)N2CCCC2)cc1 (stereo not given),108.3%
17,Cc1ncsc1-c1nc(CC2CCN(C)CC2)nn1Cc1ccccc1,-11.92%
18,CNC(=O)CCc1cc(C)nc(C2CCN(C3CCCCC3)CC2)c1,132.7%
19,CC(=O)N1CCCC(C(=O)NCCOc2cc(C)cc(C)c2)C1 (stereo not given),99.72%
20,Cc1cc2c(cc1C)OC1(C=C2)CCN(CC(=O)N2CCOCC2)CC1,107.9%
21,CCOC(=O)CCNC(=O)N1CCCC(CNC(=O)c2cccs2)C1 (stereo not given),-0.8406%
22,CC(=O)Nc1nc(C(=O)Nc2ccc(N3CCCCC3)nc2)cs1,7.498%
23,COc1cccc(C(=O)N2CCN(C(=O)CCCc3cn[nH]c3)CC2)c1,-9.764%
24,N#Cc1ccccc1OCCN1CCCC1Cn1cccn1 (stereo not given),7.756%
25,COCC(=O)N1CCCn2c(CN3CCCCC3)nnc2C1.O=C(O)C(F)(F)F,-12.43%
26,COc1ccccc1N1CCC(N2CCOCC(CO)C2)CC1 (stereo not given),9.24%
27,Cc1noc(C)c1C(=O)NCCc1cccs1,-0.0309%

row,Compound,Percent Effect
1,CC(C)CNC(=O)NC(=O)CNc1ccccc1SCC(C)C#N (stereo not given),9.026%
2,Cc1noc(C)c1C(=O)N1CCC2(CCc3ccccc3C(=O)N2)C1 (stereo not given),127.4%
3,COc1ccc(C(C)N2CCC(NS(C)(=O)=O)CC2)cc1Cl (stereo not given),-1.711%
4,Nc1cc2c(nn1)CCN(C(=O)c1ccc(-c3ccco3)[nH]c1=O)C2,1.419%
5,COc1ccc(C2CC(=O)NCc3nc4ccccn4c32)cn1 (stereo not given),-7.087%
6,O=C(c1cc2c(s1)CCC2)N1CCCCC1Cn1cccn1 (stereo not given),-2.201%
7,Cc1nnsc1C(=O)N1CCN(CC2CC2)[C@@H]2CS(=O)(=O)C[C@@H]21,2.438%
8,CN1CCN(Cc2cn3c(n2)CNCC3)CC1.Cl.Cl.Cl,-6.492%
9,O=C(c1cccnc1-c1ccc2c(c1)OCCO2)N1CCCC1,-9.168%
10,O=C(NC1CC1)c1nc2c(s1)CCCN2c1ccccc1,3.118%
11,CS(=O)(=O)N1C[C@@H]2COC[C@]2(CN2CCOCC2)C1.O=C(O)C(F)(F)F,2.768%
12,O=C(Cn1nc2c(cc1=O)CCCC2)NC(C(=O)O)c1ccccc1 (stereo not given),110.7%
13,CC(=O)NC1CCN(c2cc(C3CCNCC3)nc(C)n2)C1 (stereo not given),-6.629%
14,CCC(Nc1ccc(Oc2ccccc2OC)cc1)C(N)=O (stereo not given),11.69%
15,CN(C)C(=O)c1cccc(NC(=O)N(CCO)Cc2ccsc2)c1,5.648%
16,N[C@H]1CN(C(=O)c2cnc3cc(Cl)ccc3c2O)C[C@@H]1C1CC1,6.977%
17,Cn1c(CNc2c(F)cccc2-n2cccn2)cc(=O)n(C)c1=O,-1.066%
18,CC(C)(C)c1coc([C@@H]2COCCN2Cc2c[nH]c3ccccc23)n1,-5.354%
19,c1ncn(CC2CN(CC3CCCCC3)CCO2)n1 (stereo not given),107.8%
20,COCCN1CCC(NC(=O)C(C)C)CC1,-12.29%
21,CO[C@H]1CCN(C(=O)Cc2ccc(F)cc2)[C@H]1Cc1ccncc1,101.6%
22,NC(=O)c1cnn2c1NCC(CNC1(c3ccccc3)CCC1)C2 (stereo not given),91.1%
23,CCS(=O)(=O)N1CCC2(CCCN(Cc3ccc(F)c(F)c3)C2=O)C1 (stereo not given),-34.42%
24,O=C(CC1=CCCCC1)Nc1ccc(CN2C(=O)CCC2=O)cc1,-15.48%
25,CCN(CC1CCOC1)C(=O)NCc1nnc2n1CCC2 (stereo not given),118.1%
26,Cc1nc(CN2CCCC(CCc3ccccc3C(F)(F)F)C2)co1 (stereo not given),3.253%
27,NCc1cnn(-c2ccccc2C(=O)N2CCCC(C(N)=O)C2)c1 (stereo not given),94.05%

row,Compound,Percent Effect
1,CC(=O)N1CC(=O)N(c2cnn(C)c2)CC12CCN(Cc1nccs1)C2 (stereo not given),-3.662%
2,Cc1cccc(COc2ccc(C(C)NS(N)(=O)=O)cc2)c1 (stereo not given),134.5%
3,Cc1csc(N2CCCN(Cc3noc(C)n3)CC2)n1,0.2085%
4,CN1Cc2ccccc2CC2(CCN(C(=O)[C@H]3CCCO3)CC2)C1=O,-50.23%
5,O=C(C1CCOC1)N1CCc2ncnc(NC3CCC3)c2CC1 (stereo not given),-0.188%
6,CCN(Cc1cnn(C)c1)S(=O)(=O)c1ccc(NC(C)=O)cc1,-1.303%
7,COc1ccc(CN2CCN(C(=O)N(C)C)[C@@H]3CS(=O)(=O)C[C@@H]32)cc1F,-14.55%
8,CCOc1ncccc1C(=O)NCC(O)c1ccc(F)c(F)c1 (stereo not given),-43.97%
9,Cc1cc(C(=O)N(C)S(=O)(=O)C(C)C)ccc1F,-2.598%
10,CN1C(=O)CCC12CCN(c1ccc(C#N)cn1)CC2.O=C(O)C(F)(F)F,114%
11,COc1cccc(N2CCN(Cc3ccc4occc4c3)CC2=O)c1,113.8%
12,Cn1cc(-c2csc(N3CCCCCC3)n2)cn1,-2.114%
13,Cn1cnc2c1C(C(=O)N1CCOCC1)N(C(=O)c1ccccc1)CC2 (stereo not given),1.78%
14,COc1ccc(-c2nccn2CCN2CCCCC2)c(OC)c1OC,-1.363%
15,O=C(O)CN1CCc2onc(C(c3ccccc3)c3ccccc3)c2C1,-16.17%
16,COc1ccc(CN2C[C@@H]3CCCO[C@@H]3[C@H](NS(C)(=O)=O)C2)cc1.O=C(O)C(F)(F)F,-19.78%
17,COCc1nc(C(=O)N2CCN(Cc3cc(C)on3)CC2)cs1,-18.23%
18,Cc1csc([C@@H]2C[C@@H]3CCN(C(=O)c4cccn4C)C[C@H]3O2)n1,-10.26%
19,O=C1N(CC2CC2)C(c2c[nH]nc2-c2cccnc2)NC12CCCC2 (stereo not given),1.582%
20,Cc1nccc(N[C@H]2CN(CCC(=O)NC3CCCC3)C[C@@H]2C2CC2)n1,-19.22%
21,Cn1cc(-c2cc(-c3cnn(C)c3)n(CC(=O)NC3CC3)n2)cn1,98.73%
22,Cc1occc1C(=O)NCC(=O)N(C)CCCOc1ccccc1,11.74%
23,CC(=O)Nc1cnc(-n2ccnc2)nc1,0.9267%
24,O=C(NCC(O)c1ccc(F)cc1)C1CCN(C2CCCCC2)CC1 (stereo not given),4.274%
